# Assay outcomes deposited in PubChem BioAssay by several laboratories.
# GASC-1 inh: inhibitors of GASC-1 histone demethylase, primary screen, biochemical, fluorescence, DELFIA europium. Lysine-specific demethylase 4C (Homo sapiens), Q9H3R0. GST-JMJD2C(1-420) H3K9me3 demethylation. inhibition, % at 2.35 µM. actives 0.069% (n = 330,000);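 active means more than half of a compound's replicate wells show inhibition beyond 50%, single wells judged on their own value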;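 further: signal counts dimethyl H3K9 product captured on neutravidin plate; 0% = median of DMSO wells and 100% = 0.3 times that DMSO median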
# V-ATPase pH: regulators of yeast V-ATPase proton pumping, primary screen, pHLuorin cytosolic pH fluorescence. S. cerevisiae. response, % at 10 µM. actives 0.37% (n = 350,000). AID 504577, 2011; in the data active means response mostly above about 7.3%, no sharp cut-off; inactive means mostly below about 5.4%; further: actives read high
# MEX-5 binding: MEX-5 zinc finger RNA-binding disruptors – biochemical, C. elegans, fluorescence polarization, MLPCN library, primary screen. actives 0.38% (n = 300,000). Zinc finger protein mex-5 (Caenorhabditis elegans), Q9XUB2. activity score (negative = inhibition of binding), % at 10 µM. MEX-5/FITC-TCR2 RNA binding; stronger effect = lower value. AID 1832, 2009;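 active means inhibition past about -25% in most replicates, and total fluorescence under double the plate's negative control median, limit read from the data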;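 further: 0% = DMSO and -100% = 5 µM competing unlabeled TCR2 RNA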
# m5-HT2A agonist: mouse Htr2a agonists via beta-arrestin recruitment, primary screen, cell-based, luminescence; 5-hydroxytryptamine receptor 2A (Mus musculus), P35363; CHO-K1 mHTR2A beta-arrestin complementation; percent of 30 µM serotonin response; activation, % at 7.6 µM; actives 0.66% (n = 360,000);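 active means activation above a run cutoff, the mean activation of all tested compounds plus 3 SD, cut at about 14% in these data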;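 further: 0% = plate median of compound wells and 100% = 30 µM serotonin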
# Granule exo inh: LAMP-1 surface exposure blockers, TALL-104 cells – cell-based, flow cytometry, MLPCN library, primary screen | TALL-104 LAMP-1 surface exposure; cells stimulated with thapsigargin and PMA | inhibition, % at 10 µM | actives 0.66% (n = 360,000);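 active means inhibition above about 55%, limit read from the data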
# VLA-4 inh: inhibition in human VLA-4 binding assay, primary screen, VLA-4 allosteric modulator project, MLPCN library, flow cytometry, VLA-4 expressing cells. Integrin alpha-4 (Homo sapiens), P13612. ligand binding flow cytometry. inhibition, % (about 7 µM as worked out from the volumes in the protocol). actives 0.2% (n = 330,000); in the data active means inhibition above about 50%
# MOR ag counter: OPRM1 agonists via beta-arrestin recruitment, confirmation, counter-screen for mouse HTR2A agonist project, cell-based, luminescence, single concentration. shares compounds with m5-HT2A agonist. U2OS OPRM1 beta-arrestin PathHunter; DMSO 0%, DAMGO 9.3 µM 100%. activation, % at 9.3 µM. actives 5.3% (n = 2,300). AID 624380, 2012;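 active means mean activation above the mean of DMSO-only wells plus 3 SD, cut at about 0.5% in these data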
# Target sequence (P35372 whole entry, looked up): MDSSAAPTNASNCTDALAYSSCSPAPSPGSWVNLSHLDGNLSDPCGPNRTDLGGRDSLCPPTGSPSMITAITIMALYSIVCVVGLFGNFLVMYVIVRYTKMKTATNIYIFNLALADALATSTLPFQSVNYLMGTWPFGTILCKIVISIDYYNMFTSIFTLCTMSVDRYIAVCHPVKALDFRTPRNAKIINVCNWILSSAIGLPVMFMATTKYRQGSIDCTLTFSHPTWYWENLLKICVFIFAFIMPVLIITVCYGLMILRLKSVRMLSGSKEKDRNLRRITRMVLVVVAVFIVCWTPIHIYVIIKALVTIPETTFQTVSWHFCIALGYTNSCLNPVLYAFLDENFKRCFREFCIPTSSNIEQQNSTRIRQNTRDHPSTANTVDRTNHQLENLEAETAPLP
# m5-HT2A ag conf: mouse HTR2A agonists, beta-arrestin recruitment, confirmation, cell-based, luminescence, CHO-K1 PathHunter, triplicate. shares compounds with m5-HT2A agonist. DMSO 0%, 30 µM serotonin 100%. activation, % at 7.6 µM. actives 19% (n = 2,300). AID 624381, 2012;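 active means mean activation across triplicates above the hit threshold derived in the original primary screen, cut at about 15% in these data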
# Numbers without * were called inactive; · = no result shown. An excerpt weighted towards active compounds, which were near 2.2% of everything screened.
SMILES,GASC-1 inh,V-ATPase pH,MEX-5 binding,m5-HT2A agonist,Granule exo inh,VLA-4 inh,MOR ag counter,m5-HT2A ag conf
C=CCSc1nsc(NC(=O)Nc2ccc(F)cc2)n1,-5,2,0,17*,29,7,0.8*,29*
O=C1C2C3C=CC(CNS(=O)(=O)c4ccccc4[N+](=O)[O-])(O3)C2C(=O)N1c1ccccc1 (stereo not given),1,3,2,-1,54,-2,·,·
CCOC(=O)N1C(=O)NC(=O)C1c1ccc(Cl)cc1 (stereo not given),·,3,·,5,-2,·,·,·
O=c1[nH]c2ccccc2c2nc3ccccn3c12,-5,-5,1,-3,-2,7,·,·
Cc1ccc(C(=O)NC(C)c2nnc(SCC(=O)NC3CCCC3)n2C)cc1 (stereo not given),-3,-2,-1,-2,0,12,·,·
O=C(CSc1nc2ccccc2c(=O)n1CCCN1CCOCC1)Nc1ccc(F)c(Cl)c1,4,1,·,-9,-3,-2,·,·
CCOC(=O)c1c(C)nc2sc3c(=O)n(-c4ccc(C(C)=O)cc4)cnc3c2c1-c1ccc(Cl)cc1,3,-5,1,-5,2,10,·,·
CC(C)CC(=O)Nc1nnc(SCC(=O)NCc2ccc3c(c2)OCO3)s1,9,-2,0,15*,0,-5,-1,-3
O=C(c1ccco1)N1CCN(CCCCOc2ccc(F)cc2)CC1,-3,-3,0,19*,-3,·,-1,63*
Cc1ccccc1OCC(=O)NCC(c1cccs1)N1CCOCC1 (stereo not given),10,1,-1,18*,1,1,0,-3
O=C(CSc1nnc(CNC(=O)c2ccc(F)cc2)o1)Nc1nccs1,1,-3,-5,14*,0,13,-1,-3
Cc1csc(NC(=S)NC(=O)c2ccccc2)n1,1,5,-1,2,-5,1,·,·
CCCn1nc(C(=O)Nc2ccc3nc(N4CCOCC4)sc3c2)ccc1=O,·,2,·,21*,-3,·,0,0
CC[N+](C)(CC)CC(O)COCC1COc2ccccc2O1 (stereo not given),2,-7,1,16*,1,13,-1,-2
Cc1cc(C)c(C)c(S(=O)(=O)N2CCN(C(=O)c3ccccn3)CC2)c1C,·,-1,·,16*,5,3,1.1*,4
CC(C)OCCCNC(=O)c1cc(S(=O)(=O)N2CCc3ccccc32)cn1C,13,-1,-2,-3,-1,2,·,·
O=C(c1ccccc1)C(CN1CCCCC1)c1ccccc1 (stereo not given),·,-4,·,-1,2,·,·,·
COc1ccc(C2/C=C\CN(C(=O)C3CCCC3)CC(=O)N2Cc2ccc(F)cc2)cc1 (stereo not given),3,-5,-1,24*,17,-8,-1,62*
CCCn1c(Cc2ccccc2)nnc1SC(C)C(=O)NC1CC1 (stereo not given),14,7,·,5,6,6,·,·
O=C(Nc1nnc(C2CC2)s1)c1cc(S(=O)(=O)N2CCCCC2)ccc1N1CCOCC1,-5,0,1,24*,-1,-7,-1,-3
NC(=O)c1c(NC(=O)c2ccncc2)sc2c1CCCC2,0,-2,1,18*,-2,5,0,5
